{
  "source": "PubChem BioAssay (Tox21)",
  "note": "Several values for one entry are separate records, joined by “and”; a condition that tells them apart may be missing. Equal values may be shown once. Records with an inconclusive call do not appear. Some structures have more than one record in an assay (separate samples or runs), and their calls can disagree. Activity calls are given as the source filed them. The call rests on the fitted dose curve; in most records, active means well fitted activation curve with a large enough effect in the repeat runs; inconclusive means weak or mixed curves; inactive means flat fitted curve, though single readings scatter. On the % scale 0 is the no-effect control and ±100 the full control effect; potency means the concentration at half of the fitted maximal effect.",
  "data": [
    {"assay": "A CellTox Green Cytotoxicity Assay to monitor cytotoxicity in HepG2 cells - 8 hour (AID 1224890); further: nearly all actives have a fitted effect of over 45% in size", "details": "CellTox Green fluorescence; series mostly up to 76.8 µM; cytotoxicity increase: at the top concentration", "excerpt": "National Center for Advancing Translational Sciences [NCATS]\nNIH Chemical Genomics Center [NCGC]\nU.S. Environmental Protection Agency [EPA]\nNational Institutes of Environmental Health Sciences [NIEHS]\nNational Toxicology Program [NTP]\nCell-based models are critical for drug discovery. Determining the natural cytotoxic effects resulting from test compounds is an essential research activity. A CellTox Green Cytotoxicity Assay to monitor cytotoxicity in real time of continues cell culture during 40 hours of the compound treatment was used to screen Tox21 10K library compounds in HepG2 cells. CellTox Green Cytotoxicity Assay is a nonlytic, homogeneous, biofluorescent method to measure cytotoxicity in cell culture after experimental manipulation. The assay system uses a proprietary asymmetric cyanine dye that is excluded from viable cells but preferentially stains the dead cell's DNA. […] Viable cells produce no appreciable increases in fluorescence. Therefore, the fluorescence signal produced by the binding interaction with dead cell DNA is proportional to cytotoxicity.\nThe mixture of HepG2 cell suspension and reagents were dispensed at 600cells/6 ul/well in 1536-well tissue culture treated black solid bottom plates using a Multidrop dispenser. After the assay plates were incubated at a 37 C/5% CO2 incubator for 5 hours, 23 nL of compounds dissolved in DMSO, positive and negative controls was transferred to the assay plate by a pintool work station. The plates were incubated at 37 C for 40 hours. The fluorescence intensity were measured at 0h, 8h, 16h, 24h, 32h and 40h time points using ViewLux plate reader during compound treatment.", "values": [
      {"smiles": "C[N+]1(CCC(C(N)=O)(c2ccccc2)c2ccccc2)CCCCC1", "cytotoxicity increase": "-15.9% [at 35.3 µM] (inactive)"},
      {"smiles": "FC(F)OC(F)(F)C(F)Cl", "note": "(stereo not given)", "cytotoxicity increase": "-0.384% (inactive)"},
      {"smiles": "O=C=NC1CCCCC1", "cytotoxicity increase": "0.381% (inactive)"},
      {"smiles": "O=C(O)c1cc(Cl)ccc1Cl", "cytotoxicity increase": "-5.49% (inactive)"},
      {"smiles": "O=S(=O)(Cl)Cl", "cytotoxicity increase": "-4.61% (inactive)"},
      {"smiles": "CC(Oc1cccc(Cl)c1)C(=O)O", "note": "(stereo not given)", "cytotoxicity increase": "0.0288% (inactive)"},
      {"smiles": "O=C(CCl)CCl", "Potency": "inactive"},
      {"smiles": "COP(=O)(OC)OC(Br)C(Cl)(Cl)Br", "note": "(stereo not given)", "Potency": "inactive"},
      {"smiles": "CCCCNC(=O)OCC#CI", "cytotoxicity increase": "0.0187% (inactive)"},
      {"smiles": "COC1CC(=C(c2cccs2)c2cccs2)C[N+](C)(C)C1", "note": "(stereo not given)", "cytotoxicity increase": "0.175% [at 35.3 µM] (inactive)"},
      {"smiles": "CCCCCCCCn1sccc1=O", "Potency": "25.7 µM (active)"},
      {"smiles": "CN(C1CCCCC1)C1CCCCC1", "cytotoxicity increase": "-4.02% (inactive)"},
      {"smiles": "ClCc1ccccc1Cl", "cytotoxicity increase": "-0.771% (inactive)"},
      {"smiles": "COc1cc(CC#N)cc(OC)c1OC", "cytotoxicity increase": "-0.788% [at 35.3 µM] (inactive)"},
      {"smiles": "CCCCC(CC)COC(=O)c1c(Br)c(Br)c(Br)c(Br)c1C(=O)OCC(CC)CCCC", "note": "(stereo not given)", "cytotoxicity increase": "-15.4% [at 35.3 µM] (inactive)"},
      {"smiles": "C[Si](Cn1cncn1)(c1ccc(F)cc1)c1ccc(F)cc1", "Potency": "inactive"},
      {"smiles": "CCCCC(CC)CO[N+](=O)[O-]", "note": "(stereo not given)", "cytotoxicity increase": "-1.27% (inactive)"},
      {"smiles": "COCc1cnc(C2=NC(C)(C(C)C)C(=O)N2)c(C(=O)O)c1", "note": "(stereo not given)", "cytotoxicity increase": "2.25% (inactive)"},
      {"smiles": "C=CC(=O)NC(C)(C)CC(C)=O", "cytotoxicity increase": "-10.4% (inactive)"},
      {"smiles": "Nc1ccccc1C(=O)OCCc1ccccc1", "Potency": "inactive and 24.5 µM (active)"},
      {"smiles": "Cc1ccc2c(C)cccc2c1", "cytotoxicity increase": "-3.1% (inactive)"},
      {"smiles": "O=C(Cc1ccccc1)OCCc1ccccc1", "cytotoxicity increase": "0.744% (inactive)"},
      {"smiles": "Cc1ncc(C[n+]2csc(CCO)c2C)c(N)n1", "cytotoxicity increase": "-10.6% (inactive)"},
      {"smiles": "CC(O)CN1CCN(CC(=O)[O-])CCN(CC(=O)[O-])CCN(CC(=O)[O-])CC1.[Gd+3]", "note": "(stereo not given)", "cytotoxicity increase": "0.3% [at 35.3 µM] (inactive)"},
      {"smiles": "CC(CC(C(N)=O)(c1ccccc1)c1ccccc1)N(C)C", "note": "(stereo not given)", "cytotoxicity increase": "2.41% [at 35.3 µM] (inactive)"},
      {"smiles": "C=CCc1ccccc1O", "cytotoxicity increase": "0.57% (inactive)"},
      {"smiles": "COc1ccc(C(=O)c2c(C)n(CCN3CCOCC3)c3ccccc23)cc1", "Potency": "1.07 µM (active)"},
      {"smiles": "CCOC(=O)c1cncn1C(C)c1ccccc1", "note": "(stereo not given)", "cytotoxicity increase": "0.0736% [at 35.3 µM] (inactive)"},
      {"smiles": "CC(C)(C)NCC(O)c1ccccc1Cl", "note": "(stereo not given)", "cytotoxicity increase": "-5.83% [at 35.3 µM] (inactive)"},
      {"smiles": "C[C@]12C=CC3=C4CCC(=O)C=C4CC[C@H]3[C@@H]1CC[C@@H]2O", "cytotoxicity increase": "-7.78% (inactive)"},
      {"smiles": "CCCN(CCC)c1c([N+](=O)[O-])cc(C(C)C)cc1[N+](=O)[O-]", "Potency": "inactive"},
      {"smiles": "CN[C@@H](C)[C@H](O)c1ccccc1", "cytotoxicity increase": "2.03% [at 35.3 µM] (inactive)"},
      {"smiles": "CCC1(CCC(C)C)C(=O)NC(=O)NC1=O", "cytotoxicity increase": "-0.167% (inactive)"},
      {"smiles": "CCCCCCCCP(=O)(O)O", "cytotoxicity increase": "-11.8% (inactive)"},
      {"smiles": "CC(=O)OC(c1ccccc1)C(Cl)(Cl)Cl", "note": "(stereo not given)", "Potency": "24.5 µM (active)"},
      {"smiles": "CC(C)[C@@H](C(=O)O[C@@H](C#N)c1cccc(Oc2ccccc2)c1)c1ccc(Cl)cc1", "Potency": "inactive"},
      {"smiles": "O=C1NC(=O)C(=O)C(=O)N1", "cytotoxicity increase": "-10.6% (inactive)"},
      {"smiles": "C1CCNCC1", "cytotoxicity increase": "-2.2% (inactive)"},
      {"smiles": "CCOC(=O)c1cn2nc(OP(=S)(OCC)OCC)cc2nc1C", "cytotoxicity increase": "-4.77% (inactive)"},
      {"smiles": "NCCc1cc(O)c(O)cc1O", "cytotoxicity increase": "0.943% [at 35.3 µM] (inactive)"}
    ]}
  ]
}
